Source: PubChem BioAssay
PriA SSB inh – K. pneumoniae PriA-SSBct interaction inhibition | AlphaScreen SSBct-PriA binding, biotinylated peptide | inhibition, % at 33 µM | AID 1272365 | actives 0.6% (n = 430,000); in the data active = inhibition mostly above about 37%, no sharp cut-off; inactive = mostly below about 20%;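 note: plate controls were negative control peptide for no effect and reference peptide for full effect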
PrP 5UTR inh – suppresses PrP 5' UTR mRNA reporter expression. cell-based PrP 5' UTR mRNA reporter, plate reader. inhibition, % (test concentration not listed). actives 0.35% (n = 340,000); in the data active = inhibition above about 52%; note: 0 = median of the neutral control wells
BJeLR viability – BJeLR cell viability loss | BJeLR (HRASV12) viability, CellTiter-Glo ATP luminescence, 48 h | inhibition, % (concentration not given with the values) | actives 0.17% (n = 300,000); in the data active = inhibition above about 50%
SARS 3CLpro inh – SARS-CoV 3CLpro protease inhibition; inhibition, % at 6 µM; recombinant SARS-CoV 3CLpro, quenched FRET peptide cleavage; AID 1706; actives 0.14% (n = 290,000); in the data active = inhibition above about 12%
PrPC surface inh – cell surface PrPC inhibition, primary TR-FRET screen; P04156; inhibition, % at 13.8 µM; actives 0.43% (n = 370,000); TR-FRET read-out; in the data active = inhibition above about 24%; note: 0% = median of the test wells and 100% = reference compound wells
Active calls of the source: *; nt = no result shown; ! = not active in a repeat. Sampled rows, rich in hits. Any-hit rate of the full collection: about 1.2%.

SMILES | PriA SSB inh | PrP 5UTR inh | BJeLR viability | SARS 3CLpro inh | PrPC surface inh
CCN(CC)C(=O)c1ccc(NC(=O)Nc2ccccc2F)cc1 | -7 | 44 | 55* | 2 | 4
Cc1ccc(C(=O)N/C(=C/c2ccco2)C(=O)NCCCn2ccnc2)cc1 | 1 | -29 | -14 | 1 | 0
COCCN1CCCc2ccc(NS(=O)(=O)c3c(C)c(C)c(C)c(C)c3C)cc21 | 38* | nt | nt | nt | nt
Cc1ccc(-c2csc3nc[nH]c(=S)c23)cc1C | 48* | -10 | 2 | 3 | -1
Cc1csc(-c2csc(N)n2)c1 | -18 | nt | nt | nt | nt
COc1ccc(C)cc1Nc1n[n+](-c2ccccc2)c(-c2cc(OC)c(OC)cc2Br)s1 | 58* | -14 | 0 | 4 | 5
O=c1c2[nH]c3ccccc3c2ncn1CCC1=CCCCC1 | -11 | -23 | 4 | -5 | 0
CC(C)(C)c1ccc(NC(=O)N2C3CCC2COC3)cc1 | -9 | nt | nt | nt | nt
Cc1cc(OC2CCN(S(=O)(=O)c3ccccc3Br)CC2)cc(=O)o1 | -15 | nt | nt | nt | nt
CCOC(=O)CSc1cccc2cccnc12 | 99* | -9 | 5 | 3 | 10
COc1coc(C(=O)Nc2nccs2)cc1=O | -12 | nt | nt | nt | nt
O=C(CSc1ccc(-c2ccccn2)nn1)NCCc1ccccc1 | 81* | nt | nt | nt | nt
C[C@H](NC(=O)c1nc[nH]c1C(=O)N1CCN(C(=O)OC(C)(C)C)CC1)C(=O)OCc1ccccc1 | -11 | -16 | 7 | -4 | -1
Cc1ccc(-n2nc(C)c3c(C)c(CCC(=O)NCc4ccco4)c(C)nc32)cc1 | 96* | 11 | 7 | nt | -4
CCc1ccc(Nc2ccc(S(=O)(=O)N3CCOCC3)cc2[N+](=O)[O-])cc1 | 61* | -55 | 10 | -3 | -6
COc1ccccc1-c1nc(C#N)c(N2CC(C)CC(C)C2)o1 (stereo not given) | -2 | -21 | 2 | 3 | 1
Cc1ccc(S(=O)(=O)Nc2ccccc2C(N)=O)cc1 | -6 | -14 | -4 | 6 | -1
Oc1ccccc1-c1n[nH]c(-c2ccccn2)n1 | 94* | nt | nt | nt | nt
CCN1CCC2(CC1)N=C(SCC(=O)Nc1ccc(F)cc1F)C(c1ccc(F)cc1)=N2 | -10 | nt | nt | nt | nt
O=S(=O)(NC[C@H]1CCCN1c1ccccc1)c1cccc2ccccc12 | 32* | nt | nt | nt | nt
COc1ccc(Cl)cc1C(=O)NCC#CCOc1ccc2c(c1)OCO2 | 2 | nt | nt | nt | nt
O=C(NCCOc1ccc(-c2ccccn2)nn1)c1ccccc1C(F)(F)F | 95* | nt | nt | nt | nt
CN(C)CCN(C(=O)c1ccc2ccccc2c1)c1nc2ccc(F)cc2s1 | 44*! | -18 | -5 | -2 | nt
COC(=O)C1CC(Oc2ccccc2F)CN1C(=O)c1ccc2nc(C)sc2c1 (stereo not given) | -5 | nt | nt | nt | nt
Cc1ccc(C)c(C(O)=C2C(=O)C(=O)N(CCN3CCOCC3)C2c2ccccc2F)c1 (stereo not given) | 48* | nt | nt | nt | nt
SMILES | PriA SSB inh | PrP 5UTR inh | BJeLR viability | SARS 3CLpro inh | PrPC surface inh
COc1ccc(-c2cc3c(=O)n(CC(=O)Nc4cccc(Cl)c4)nc(C)n3n2)cc1 | 44* | -26 | -3 | -2 | 7
Cc1ccccc1NC(=O)CSc1n[nH]c(-c2ccccn2)n1 | 106* | -17 | 4 | 0 | 8
O=S(=O)(c1cccs1)N(Cc1ccoc1)Cc1cccs1 | -21 | nt | nt | nt | nt
O=[N+]([O-])c1c(C(Cl)Cl)nn(-c2ccccc2)c1N1CCCC1 | 50* | -51 | 0 | 2 | -4
O=C(Nc1ccc(-c2ccc3nnc(-c4ccccn4)n3n2)cc1)c1cccnc1Cl | 87* | nt | nt | nt | nt
Cc1cc(=O)n2c3c(c4c(cc13)c(CN(C)C)cc(=O)n4C)OC2 | 14 | -9 | nt | nt | 40*
CCOc1cc(C(=O)NCCc2ccc3c(c2)CCCN3C)cc(OCC)c1OCC | 36* | nt | nt | nt | nt
CC(=NNC(=O)CNC(=O)C1COc2ccccc2O1)c1ccc2c(c1)OCCO2 (stereo not given) | -15 | nt | nt | nt | nt
COc1ccc(N(C(=O)CCl)C(C(=O)NCCc2ccccc2)c2cccs2)cc1 (stereo not given) | 0 | -59 | 114* | 12 | -5
CC(Cc1ccco1)NC(=O)c1ccc(OC(F)(F)F)cc1 (stereo not given) | -9 | nt | nt | nt | nt
O=C(CN1CC(=O)Oc2ccccc21)OCC(=O)c1ccc(Br)cc1 | 86* | -5 | -6 | -4 | -3
O=C(Nc1nc2ccccc2[nH]1)c1ccc(F)cc1 | -12 | 0 | 26 | 8 | -7
c1ccc(CNc2nc(-c3ccccn3)nc3ccccc23)cc1 | 64* | -10 | 5 | -2 | -4
CCOC(=O)N1CCN(C(=O)CSc2ccc3nnc(-c4ccccn4)n3n2)CC1 | 19 | -8 | 11 | -4 | 4
O=C(NCCCn1ccnc1)C(=O)NCC1OCCCN1S(=O)(=O)c1ccccc1 (stereo not given) | -2 | -5 | -12 | -8 | -2
COc1ccc2c(C)nc(Nc3nc(-c4ccccc4)cc(=O)[nH]3)nc2c1 | 6 | 18 | 58* | 0 | -2
O=C(COc1ccccc1)Nc1nc2c(s1)-c1cccc3cccc-2c13 | 42* | nt | nt | nt | nt
CCOc1ccc(S(=O)(=O)N2CCC[C@H](S(=O)(=O)c3ccc(F)cc3)C2)cc1C | -3 | nt | nt | nt | nt
O=C(NCCCn1nc(-c2ccco2)ccc1=O)c1cc2ccccc2oc1=O | -14 | nt | nt | nt | nt
CCCCCCCCn1c(NS(=O)(=O)c2ccccc2)c(S(=O)(=O)c2ccccc2)c2nc3ccccc3nc21 | 60* | nt | nt | nt | nt
CC1CCCN(c2oc(-c3cccc4ccccc34)nc2C#N)C1 (stereo not given) | -11 | -36 | -6 | -2 | 1
COc1ccc(OCc2cc(C(=O)N3CCCC(CO)C3)no2)c2ccccc12 (stereo not given) | 15 | -51 | 5 | 0 | 3
CCCN1CCCc2cc(CCNC(=O)c3ccccc3F)ccc21 | 68* | nt | nt | nt | nt
CO[C@@H](CNC(=O)N1CCNC1=O)c1cccc(F)c1 | -15 | nt | nt | nt | nt
O=C(Cn1nnc2ccccc21)NC(c1cccnc1)C1CCOCC1 (stereo not given) | 8 | nt | nt | nt | nt
SMILES | PriA SSB inh | PrP 5UTR inh | BJeLR viability | SARS 3CLpro inh | PrPC surface inh
O=C(CCc1ccc(Oc2cc([N+](=O)[O-])cc([N+](=O)[O-])c2)cc1)N1CCCCC1 | 45* | -17 | -4 | 4 | -23
CC(=O)N1CCC(CN2CCCC2)CC1 | 38* | nt | nt | nt | nt
COc1cccc(NC(=O)CSc2c[nH]c3ccccc23)c1 | 0 | nt | nt | nt | nt
COC(=O)c1ccc(CN2CC(c3nc(-c4cnccn4)no3)C2)o1 | -3 | nt | nt | nt | nt
CCOC(=O)N1CCN(c2cc(=O)n(-c3ccc(OC)cc3)c(=O)[nH]2)CC1 | 2 | -17 | nt | -1 | -3
O=C(CCc1csc(NC(=O)c2cccs2)n1)Nc1ccc2c(c1)OCO2 | -8 | nt | nt | nt | nt
COc1ccc2cc(C(=O)NCCCN3CCCC3=O)[nH]c2c1 | 40* | -27 | -3 | -1 | -8
O=C(c1cnc2ccccc2n1)N1CC(N2C(=O)CCC2=O)C1 | -14 | nt | nt | nt | nt
CN1CCCc2cc(CCNC(=O)c3ccc(C(F)(F)F)cc3)ccc21 | -2 | nt | nt | nt | nt
Cc1cccc(OCCn2cnc(Cl)c2Cl)c1 | 40* | 48 | 8 | 3 | -1
NC(=O)CSc1nc2scc(-c3ccccc3Cl)c2c(=O)n1-c1ccccc1 | 5 | nt | nt | nt | nt
